# Laboratory results from the supplement of paper PMC12636033.
# ± gives the standard deviation of the averaged measurements. Whole data set: some 33,000 sequences, median “E-score (rank enrichment, -0.5 to 0.5)” near -0.0043, cut for the highest 2% near 0.24. Only a selection was taken, and the highest values are over-represented in it overall.
# Test system: 2Sp-muMax20 (muMax20 with two 2,6-bis(methyl)pyridine Cys staples)
# Assay: PBM 8-mer E-score (E-score (rank enrichment, -0.5 to 0.5)); higher = stronger preferential binding
# Experimental: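 Protein binding microarray (universal PBM chip covering all 10-mers in fixed probe flanks) with chemically synthesized human Max(13-93) bHLH-LZ analogs (not full-length Max) bearing noncanonical residues (hArg, Tha, Aib, Nle at 65) and aromatic Cys staples. Read-out per 8-mer (and its reverse complement): E-score (rank-based enrichment, -0.5 to 0.5) and Z-score of median probe intensity.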
row,Sequence,PBM 8-mer E-score
1,GACTAGCC,-0.0736 ± 0.047
2,CGCGACTC,0.0134 ± 0.05
3,GTAGGGGA,0.29 ± 0.033
4,AAATAAAA,0.175 ± 0.059
5,GCAATTGA,0.0718 ± 0.079
6,AGACAATG,0.00664 ± 0.0054
7,ATCAATCG,0.16 ± 0.038
8,ATCGTAAT,0.238 ± 0.0064
9,GAATATTC,0.189 ± 0.064
10,AATTGTGT,0.124 ± 0.015
11,TGACATAA,0.128 ± 0.05
12,AAGATATC,0.211 ± 0.14
13,CATAACTA,0.0886 ± 0.054
14,AAATAGCC,0.155 ± 0.026
15,CATAATTC,-0.0185 ± 0.041
16,GCCAGTCC,-0.152 ± 0.14
17,CCCCTCCC,0.311 ± 0.014
18,CTAATTAC,0.108 ± 0.024
19,ACAAGTGT,-0.0219 ± 0.043
20,GGTTCTAA,-0.026 ± 0.026
21,ACCCCTGG,-0.144 ± 0.039
22,GACTAGTA,0.223 ± 0.033
23,CGCCCCAC,0.303 ± 0.0035
24,AATGTTAC,0.0165 ± 0.1
25,CACGAAAC,0.164 ± 0.018
26,GGCGTCAC,0.0505 ± 0.091

row,Sequence,PBM 8-mer E-score
1,TATTAACA,0.218 ± 0.011
2,ACTATTAG,-0.00553 ± 0.16
3,TAACGTGA,0.093 ± 0.036
4,AATTTGGA,0.0583 ± 0.086
5,CTACCGGA,-0.147 ± 0.0082
6,AGGATCAC,0.0434 ± 0.0027
7,CGAGCGAA,0.0234 ± 0.064
8,ATTAATTG,0.157 ± 0.057
9,CCGTTACC,-0.0555 ± 0.027
10,ATGATATG,0.199 ± 0.075
11,ACTGTATA,0.213 ± 0.085
12,ATATTAAA,0.2641 ± 0.001
13,ATACTAAA,0.145 ± 0.13
14,AGGTCTCC,-0.0447 ± 0.033
15,ACCACATC,-0.0798 ± 0.011
16,AATTATCA,0.198 ± 0.045
17,GAAGGAGA,0.246 ± 0.023
18,AAACCTGA,-0.0739 ± 0.087
19,ATGTGATA,0.288 ± 0.051
20,AGGAGGGC,-0.104 ± 0.14
21,ATAATCTG,0.123 ± 0.1
22,CCATAGCA,0.135 ± 0.0028
23,GCAGATAC,0.04 ± 0.079
24,AACGCGGA,-0.162 ± 0.14
25,GTTTTATA,0.168 ± 0.13
26,TGGATACA,0.213 ± 0.13

row,Sequence,PBM 8-mer E-score
1,GTTAAATA,0.296 ± 0.026
2,GAGCCAGA,-0.216 ± 0.14
3,TAAATAAA,0.129 ± 0.012
4,CCACCCGG,-0.213 ± 0.012
5,GCCGTTCC,-0.21 ± 0.089
6,CGAGGAAC,-0.084 ± 0.029
7,GATCGATA,0.0711 ± 0.063
8,ATAATATG,0.185 ± 0.062
9,AGTACACA,0.196 ± 0.098
10,CGGACAAA,-0.0707 ± 0.0079
11,AGCGCTAA,-0.0615 ± 0.022
12,ACGCGTGA,0.25 ± 0.0042
13,CTATATTA,0.168 ± 0.018
14,CTGGGGAA,-0.125 ± 0.026
15,ATATCCTA,0.0987 ± 0.0053
16,AATCCCCA,0.161 ± 0.02
17,CGCGCTGA,0.00249 ± 0.09
18,CCAAACTA,0.241 ± 0.0054
19,AACACATA,0.257 ± 0.046
20,CACGGCGA,-0.0774 ± 0.0095
21,AACATGCG,0.253 ± 0.035
22,GCATGTAC,0.2075 ± 0.0014
23,GATAATTA,0.196 ± 0.061
24,ACGTGTAA,0.173 ± 0.072
25,AGAAACCG,-0.0327 ± 0.035
26,ATATATCC,0.285 ± 0.096

row,Sequence,PBM 8-mer E-score
1,TGTTTTAA,0.0917 ± 0.0018
2,GTATCAGA,-0.0699 ± 0.043
3,TAGAGACA,-0.0515 ± 0.021
4,ATGCATTA,0.319 ± 0.0086
5,GCATGCGC,0.164 ± 0.06
6,ACGTGTAC,0.132 ± 0.017
7,ACGCATAT,0.333 ± 0.011
8,TTTATAAA,0.246 ± 0.074
9,TCCAACGA,-0.0483 ± 0.18
10,CAAATGGC,-0.0435 ± 0.002
11,AGAAGGTC,0.126 ± 0.039
12,CCGGATCA,-0.0752 ± 0.094
13,AATTCTAA,0.133 ± 0.092
14,CACGGCCC,-0.216 ± 0.024
15,CGCCTTCA,-0.00719 ± 0.17
16,CACAATAA,0.0537 ± 0.028
17,ATATTCAG,0.126 ± 0.074
18,CTTAACTA,0.092 ± 0.0028
19,AGCATTAC,-0.0132 ± 0.0023
20,CGAGCGTC,-0.00097 ± 0.042
21,CTATTATA,0.0957 ± 0.01
22,CAGAAAAC,0.0606 ± 0.042
23,CTTAAGTC,-0.0675 ± 0.033
24,ATCACGTG,0.397 ± 0.047
25,CATGTGGC,0.173 ± 0.13
26,ACATGTGA,0.312 ± 0.0028

row,Sequence,PBM 8-mer E-score
1,ACAGGCCC,-0.0606 ± 0.0054
2,ACCCCATA,0.107 ± 0.075
3,CTGTTAAC,0.0735 ± 0.0019
4,ATAACTAA,0.174 ± 0.018
5,TAGTCAAA,0.27 ± 0.033
6,TTATAAAA,0.272 ± 0.021
7,TATGTACA,0.25 ± 0.028
8,CACGTGTA,0.389 ± 0.023
9,GTAATCTA,0.259 ± 0.056
10,ATCCCCTA,0.282 ± 0.019
11,ACACACAA,0.0759 ± 0.063
12,GGGTGGGA,0.297 ± 0.0041
13,CGTGATCC,-0.0859 ± 0.026
14,ACCATGCA,0.187 ± 0.0036
15,GGACGCAA,0.0641 ± 0.04
16,CATGCGAG,0.165 ± 0.062
17,ATGTTTAG,0.22 ± 0.022
18,ATAACACA,0.253 ± 0.075
19,CGCAAAAA,-0.00934 ± 0.005
20,TACGCGTA,0.0583 ± 0.054
21,ACCTTATG,0.0929 ± 0.036
22,TATATATA,0.315 ± 0.019
23,GTGTGAAA,0.11 ± 0.0048
24,GAGGCCGC,-0.291 ± 0.046
25,ACTACACG,0.134 ± 0.1
26,ATTATATC,0.243 ± 0.051

row,Sequence,PBM 8-mer E-score
1,CCCACTTC,0.00615 ± 0.027
2,ACCGATCA,-0.0856 ± 0.019
3,AAAAATCG,-0.00934 ± 0.012
4,ACCGCCCC,0.132 ± 0.0083
5,CGAGGTTC,-0.105 ± 0.037
6,TATCAGGA,0.0871 ± 0.048
7,GAGGGCAA,0.00807 ± 0.048
8,TCACGTGA,0.438 ± 0.0011
9,CATTTAAA,0.239 ± 0.026
10,CTACCCAA,0.0921 ± 0.061
11,CTATAATA,0.0904 ± 0.023
12,ATTAAATA,0.0773 ± 0.0041
13,CCCCCAAA,-0.195 ± 0.075
14,CGGATAGC,-0.0994 ± 0.018
15,GCCTGCAA,-0.0187 ± 0.071
16,ATCTACCA,0.119 ± 0.038
17,CTCGGGTA,-0.193 ± 0.024
18,AAACGGTG,-0.0442 ± 0.0089
19,GTGACTAA,0.0929 ± 0.037
20,ACGTGCTC,0.259 ± 0.027
21,ATATCAAT,0.172 ± 0.089
22,CGAGGACC,-0.245 ± 0.046
23,ACCACTTC,0.0215 ± 0.0022
24,GCACGTGC,0.472 ± 0.0076
25,GGTGTTGA,0.0564 ± 0.02
26,CCCGTAGA,-0.219 ± 0.0027

row,Sequence,PBM 8-mer E-score
1,AAACTCGT,-0.0113 ± 0.038
2,AGCCTCTG,-0.079 ± 0.05
3,CGCGCGCG,0.2 ± 0.077
4,CCCACTGA,0.0382 ± 0.01
5,ACACCATG,0.0073 ± 0.025
6,GTATAAAC,0.0938 ± 0.044
7,CGGATAAC,-0.215 ± 0.003
8,CATCTAGC,0.114 ± 0.045
9,CCGAGCTC,-0.137 ± 0.0056
10,AGAGTTGC,-0.124 ± 0.013
11,ATTCATTC,0.305 ± 0.013
12,AACTCATG,0.176 ± 0.077
13,ACCGTGGC,-0.207 ± 0.036
14,TCACACAA,0.238 ± 0.017
15,CATATATC,0.232 ± 0.0054
16,ATCACGTC,0.0413 ± 0.035
17,GGCGGGGA,0.327 ± 0.0043
18,TGGGCCAA,-0.0226 ± 0.046
19,TATAAAAA,0.307 ± 0.015
20,TAAGACGA,0.118 ± 0.035
21,ATGGCGTC,-0.112 ± 0.017
22,ATTAACAC,0.306 ± 0.05
23,CACGTGTC,0.377 ± 0.036
24,ATATTGCC,0.238 ± 0.0041
25,CTCAAAGA,-0.106 ± 0.0065
26,AACCGGAA,-0.0983 ± 0.0079

row,Sequence,PBM 8-mer E-score
1,ATAAATAC,0.264 ± 0.019
2,CTGCGTTA,-0.0622 ± 0.026
3,AGAAATCT,0.0669 ± 0.11
4,AATGCTGT,-0.0251 ± 0.073
5,AGGGTATG,0.178 ± 0.066
6,TCTGAAAA,-0.037 ± 0.13
7,AAATTGAA,0.24 ± 0.083
8,CTGCATGC,0.0733 ± 0.071
9,AACGTGGC,0.163 ± 0.041
10,GGATTCTA,0.0681 ± 0.064
11,ATCAATGG,0.0872 ± 0.022
12,GAACGGTA,-0.0592 ± 0.0044
13,AAAGCGCA,0.18 ± 0.0096
14,AGGGTATA,0.24 ± 0.0057
15,AACGTGTA,0.0544 ± 0.12
16,CCCACTTA,0.236 ± 0.023
17,CCGTGTTA,0.0643 ± 0.04
18,GTAAGTTA,0.0283 ± 0.0067
19,CGCTTAAA,0.0219 ± 0.026
20,CACATCTG,-0.0474 ± 0.049
21,ATGGGGCG,0.25 ± 0.0057
22,AATCTATC,0.061 ± 0.099
23,ATCCAGGC,-0.01 ± 0.042
24,ACCCAGCA,-0.107 ± 0.015
25,ACCCCAAG,0.167 ± 0.067
26,AAAGTTTA,0.206 ± 0.054

row,Sequence,PBM 8-mer E-score
1,AATAATAC,-0.0356 ± 0.042
2,CATGTTTC,0.0659 ± 0.0045
3,GTATAGAC,0.121 ± 0.0088
4,AGCTGACT,-0.0778 ± 0.023
5,CGAATGCC,-0.0493 ± 0.096
6,CTTCGTTC,-0.0473 ± 0.038
7,AGCGTGAC,0.0983 ± 0.058
8,CGCCTATC,0.0914 ± 0.054
9,AGGTGGAT,-0.1057 ± 0.00054
10,CTACCCTC,0.0414 ± 0.062
11,GCAACGTA,-0.119 ± 0.038
12,ATTTTTAG,-0.0464 ± 0.14
13,ATCACGAG,-0.0973 ± 0.13
14,AAGAGCCT,0.00281 ± 0.074
15,CCCCCATA,0.0149 ± 0.042
16,GTATTGGA,0.0561 ± 0.061
17,ACGTCCAT,-0.0323 ± 0.032
18,GGGGGAAA,-0.0158 ± 0.089
19,ACATAATA,0.262 ± 0.075
